WT yeast gro inh – growth inhibition of WT yeast, mitochondrial fusion screen | mitochondrial fusion phenotypic screen, WT strain | inhibition, % at 10 µM | AID 1362 | actives 2.1% (n = 190,000); in the data active = inhibition above about 58%; tested in S. cerevisiae
RAM inhibit – inhibitors of the yeast RAM network. inhibition, % at 50 µM. AID 868. S. cerevisiae dse1pr::URA3 reporter, 5-FOA growth OD615, 2 d; analog-sensitive cbk1-as2 kinase mutant strain. actives 1.8% (n = 190,000);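 active = inhibition above a set limit, 3 SD over mean compound inhibition, cut at about 8.4% in these data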;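 note: inhibition rescues growth on 5-FOA so higher OD means more RAM inhibition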
CHOP inhibitor – inhibitors of CHOP induction in ER stress response; CHO-K1 CHOP-promoter luciferase, tunicamycin-induced, 15-18 h; inhibition, % at 10 µM; actives 3.8% (n = 220,000);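 active = compounds that reduced the stress-induced luciferase reporter signal by more than about 70% of percent inhibition, limit read from the data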
Lmaj promast – Leishmania major promastigote growth inhibition; Leishmania major promastigotes, resazurin fluorescence viability; inhibition, % at 10 µM; actives 9% (n = 200,000); in the data active = inhibition above about 50%;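 note: promastigotes grown with compound for 44 hours at 28 °C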
Of the large screens only hits and unclear results are named; the others gave an inactive call. A selection: hits, their analogues and other compounds. The true share with any hit is near 13%.

CC(=O)Nc1cccc(C(=O)N/N=C/c2ccccc2F)c1	Lmaj promast 83
CC(C)(C)NC(=O)C(OC(=O)c1cccs1)c1ccc(F)cc1 (stereo unspecified)	none
CCOC(=O)c1c(C)n(C)c2cc(Br)c(OC)cc12	none
CS(=O)(=O)N1CCN(c2ccc(NC(=O)c3ccc(-c4ccc(Cl)cc4)o3)cc2)CC1	CHOP inhibitor 75
Cc1cccc(N2CCN(C(=O)c3ccc(Cl)c(S(=O)(=O)N4CCc5ccccc5C4)c3)CC2)c1C	Lmaj promast 99
COCC[N+]1(C)CCCCC1	none
CC(C)CN1CCN(Cc2ccc3ncccc3c2)CC1CCO (stereo unspecified)	none
CCOCCCNC(=O)Cn1cnc2sc(C)c(S(=O)(=O)N3CCN(c4ncccn4)CC3)c2c1=O	none
Cc1ccc(CN2CCN(Cc3ccc(-n4cccn4)cc3C)CC2CCO)cc1 (stereo unspecified)	none
Cc1cccc(C)c1NC(=O)c1sc(Cl)nc1C	none
CC(C)OCCCNC(=O)c1c(N)n(/N=C/c2cccs2)c2nc3ccccc3nc12	RAM inhibit 11
CC(C)OC(=O)c1cccnc1N1CCN(c2cccc(Cl)c2)CC1	WT yeast gro inh 73.5
Cc1c(NS(=O)(=O)c2ccc(N(C)C3CCCCC3)c([N+](=O)[O-])c2)c(=O)n(-c2ccccc2)n1C	Lmaj promast 50
Cc1ccc(NCc2nnc(SCC(=O)Nc3ncc(C)s3)n2Cc2ccco2)c(C)c1	CHOP inhibitor 94
CCOC(=O)c1cc(-c2ccc(OC)cc2)nc2c1c(C)nn2CCC(N)=S	none
CN(C)c1nc(-c2ccc([N+](=O)[O-])cc2)cs1	CHOP inhibitor 71.6
CCOc1ccc2nc(SCC(=O)c3ccc(Cl)s3)sc2c1	RAM inhibit 9.8
CCOC(=O)c1cc(NC(=O)Nc2ccccn2)c(C)nc1C	none
Cc1oc2ccc(O)cc2c1C(=O)c1ccc(Cl)cc1	CHOP inhibitor 71.0
CC(=O)c1c(N2CCN(Cc3ccccc3)CC2)nc(=S)n(Cc2ccccc2)c1C	Lmaj promast 63
CCOc1ccc(N(CC(=O)NCc2cccc(OC)c2)S(=O)(=O)c2c(C)noc2C)cc1	none
CCC(CC)C(=O)Nc1nc(-c2ccc3c(c2)CCN3C(=O)C2CC2)c(C)s1	none
CC(C)(C)OC(=O)NCCCC[C@H](NC(=O)c1nc[nH]c1C(=O)NC(c1ccccc1)c1ccccc1)C(=O)OC(C)(C)C	none
COc1nc(N/N=C/c2ccc(-c3cccc([N+](=O)[O-])c3)o2)nc(N2CCOCC2)n1	CHOP inhibitor 70.8
Cc1cccc(N2CCN(C(=O)CC(NC(=O)c3ccccc3Cl)c3ccccc3)CC2)c1C (stereo unspecified)	Lmaj promast 95
C/C(=N\NC(N)=S)C1C2C3CC4C5CC(C42)C1C53 (stereo unspecified)	WT yeast gro inh 66, Lmaj promast 100
CCC(=O)Nc1cccc(C(=O)/C=C/c2ccc(F)cc2)c1	Lmaj promast 100
CCN(CC)CCCN(C(C)=O)c1nc(-c2cc(OC)ccc2OC)cs1	Lmaj promast 100
Cc1cccc(C(=O)Oc2ccc(/C=N/NC(=O)Cc3ccc([N+](=O)[O-])cc3)cc2)c1	Lmaj promast 50
CC1CC2OC(=O)C3(C)CCCC(C)(C23)C1(O)CCc1ccoc1 (stereo unspecified)	none (no result: WT yeast gro inh, RAM inhibit, Lmaj promast)
CCC(=O)OCC(=O)Nc1ccc([N+](=O)[O-])cc1OC	none
OC(CNCc1ccc(F)cc1)(c1ccc(F)cc1)c1ccc(F)cc1	CHOP inhibitor 72
Cn1c(-c2c(N)n(-c3ccccc3)c3nc4ccccc4nc23)nc2ccccc21	WT yeast gro inh 59, CHOP inhibitor 74, Lmaj promast 75
Fc1ccccc1Nc1nc(NCc2ccco2)nc(N2CCOCC2)n1	none
Cc1cc(C)nc(-n2ncc3c2CC(c2cccc(Cl)c2)CC3=O)n1 (stereo unspecified)	none
O=c1c2ccccc2nc2n1CCS2(=O)=O	CHOP inhibitor 83.7 (no result: WT yeast gro inh, RAM inhibit, Lmaj promast)
Cc1ccccc1OCCN1C(=O)C(=O)c2cccc(C)c21	none
Cc1ccc(S(=O)(=O)CCC(=O)OCC(=O)c2ccc(C)c(C)c2)cc1	RAM inhibit 10.8
O=c1c2c(nc3cc(-c4ccc(Br)cc4)[nH]n13)CCCC2	CHOP inhibitor 73, Lmaj promast 67
CC(C)N1CCN(Cc2cccn2-c2ccccn2)CC1CCO (stereo unspecified)	none
COc1ccc(NC(=O)C(CC(C)C)NC(=O)C2CCC(C)CC2)c(OC)c1 (stereo unspecified)	none
Cc1cc(C(C)(C)C)oc1C(=O)N(CC(=O)NC1CCCC1)Cc1ccccc1Cl	WT yeast gro inh 64
COc1ccc(NC(=O)c2ccc(COc3ccc(C)cc3)o2)cc1	none
CCOC(=O)c1c(CN2CCCCC2)n(C)c2cc(Br)c(OC)cc12	Lmaj promast 99.4
O=C(NC1CCCCC1)N1CCSC1=Nc1ccccc1	WT yeast gro inh 60, CHOP inhibitor 89
COC(=O)c1cccc(NC(=O)NC2CCCN2S(=O)(=O)c2ccc(Cl)cc2)c1 (stereo unspecified)	Lmaj promast 76
COCCCNCCCCSc1ccc(Cl)cc1	Lmaj promast 95.3
CC(C)Oc1cccc(C(=O)C2CCCN(Cc3cccn3-c3ccccn3)C2)c1 (stereo unspecified)	Lmaj promast 98
CCOC(=O)c1ccc(-n2ccnc2)c(NC(=O)c2ccc(Cl)cc2)c1	Lmaj promast 81
N/C(=N\OC(=O)CN1C(=O)c2ccccc2C1=O)c1ccc(Br)cc1	none
O=C(Nc1ccc(Br)c(C(F)(F)F)c1)c1ccccc1	WT yeast gro inh 66, Lmaj promast 61
CC1(C)Cc2c(sc(NC(=O)c3ccccc3Cl)c2C(=O)O)CO1	none
Cc1cccc(NC(=S)NNC(=O)c2ccc(O)cc2O)c1C	Lmaj promast 71
O=C(NNC(=O)C1[C@H]2CCCC[C@@H]12)Nc1cccc2ccccc12 (stereo partly specified)	none (no result: WT yeast gro inh, RAM inhibit, Lmaj promast)
Cc1c(C(=O)Nc2ccccc2)sc2nc[nH]c(=O)c12	none
O=C(COc1ccc(Cl)cc1Cl)Nc1ccc(Cl)cn1	none
Cc1[nH]c2c(C)cccc2c1CN1CCC(CO)(Cc2ccccc2)CC1	none (no result: WT yeast gro inh, RAM inhibit, Lmaj promast)
COc1ccc(NC(=S)NC(=O)/C=C/c2cccs2)cc1	none
Cc1ccccc1N(CC(=O)NC1CCCC1)C(=O)c1oc(C(C)(C)C)cc1C	none
O=C(CCc1ccc(S(=O)(=O)NC2CCCCC2)cc1)Nc1ccccc1	none
CC(C)c1ccc(NC(=O)c2ccc(NS(C)(=O)=O)cc2)cc1	none
CC(C)C(NS(=O)(=O)c1cccc2nsnc12)C(=O)NCc1ccco1 (stereo unspecified)	none (no result: WT yeast gro inh, RAM inhibit, Lmaj promast)
CC(C)NC(=O)Cn1cc(C(=O)C2CC2)c2ccccc21	none
COC(=O)[C@@]1(Cc2ccc(F)cc2)[C@H]2c3cc(C(=O)N(C)C)n(Cc4ccccc4)c3C[C@H]2CN1C(=O)c1ccccc1	none
CC(OC(=O)C1CCN(S(=O)(=O)c2ccc(Cl)cc2)CC1)C(=O)N1CCc2ccccc21 (stereo unspecified)	Lmaj promast 97.8
COc1ccccc1NC(=O)Cn1c(=O)n(-c2ccccc2)c(=O)c2oc3ccccc3c21	CHOP inhibitor 81
Cn1c(C(=O)OC(C(=O)NC2CCCC2)c2cccnc2)cc2sccc21 (stereo unspecified)	Lmaj promast 97.5
CCOC(=O)C(C(=O)OCC)C(C)(C)/C(C)=N\Nc1ccc([N+](=O)[O-])cc1[N+](=O)[O-]	RAM inhibit 9.0

High-throughput results deposited in PubChem BioAssay by several laboratories.
